Test results taken from PubChem BioAssay (Tox21).
Results filed as inconclusive are left out. A call without a number means that no potency is given here. A number with no mark means an inactive call. Active and inactive are the calls of the source. The call rests on the fitted dose curve; in most records, active means well fitted cell-killing curve with a large enough effect in the repeat runs; inconclusive means weak or mixed curves, or effect the other way; inactive means no such curve, though single readings can be large or run the other way.

Test: qHTS assay for small molecule activators of the heat shock response signaling pathway - cell viability counter screen (AID 743209); further: nearly all actives have a fitted effect of over 50% in size
Details: HSE-bla HeLa viability, CellTiter-Glo luminescence, 5 h; series mostly up to 62.6 µM
Source text: U.S. Tox21 Program National Center for Advancing Translational Sciences [NCATS] NIH Chemical Genomics Center [NCGC] U.S. Environmental Protection Agency [EPA] National Institutes of Environmental Health Sciences [NIEHS] National Toxicology Program [NTP] U.S. Food and Drug Administration [FDA] Tox21 Assay Overview: Various chemicals, environmental and physiological stress conditions may lead to the activation of heat shock response/ unfolded protein response (HSR/UPR). There are three heat shock transcription factors (HSFs) (HSF-1, -2, and -4) mediating transcriptional regulation of the human HSR. To identify the compounds that activate HSR signaling, HSE-bla HeLa cell line (Invitrogen, Carlsbad, CA, USA) containing a beta-lactamase reporter gene under the control of the heat shock response elements was used to screen Tox21 10K compound library. The cytotoxicity of the Tox21 compound library against the HSE-bla HeLa cell line was tested in parallel by measuring the cell viability using CellTiter-Glo assay (Promega, Madison, WI) in the same wells.
Tox21 Assay Protocol Summary: The CellSensor HSE-bla HeLa cells (Invitrogen, Carlsbad, CA, USA) were dispensed at 1500 cells/6uL/well into 1536-well black wall/clear bottom plates using a Multidrop combi (Thermo Fisher Scientific, Waltham, MA) dispenser. After the assay plates were incubated at 37 C and 5% CO2 overnight, 23 nL of compounds dissolved in DMSO, positive controls or DMSO only was transferred to the assay plate by a Pintool station (Kalypsys, San Diego, CA). The plates were incubated at 37 C for 5 h. After 1 uL of LiveBLAzerTM B/G FRET substrate was added using a Flying Reagent Dispenser (FRD, Beckman Coulter, Indianapolis, IN, USA), the plates were incubated at room temperature for 2.5 h, and fluorescence intensity was measured by an Envision plate reader (PerkinElmer, Shelton, CT). For cell viability readout that measures cytotoxicity, 3 ul/well of CellTiter-Glo reagent was added into the assay plates using a FRD. After 30 min incubation at room temperature, the luminescence intensity in the plates was measured using a ViewLux (PerkinElmer) plate reader.
Potency means the concentration at half of the fitted maximal effect.

Row | Structure (SMILES) | Potency | activity change, negative = cytotoxicity
1 | O=C(O)c1snc(Cl)c1Cl | inactive | –
2 | NC(=O)N(O)[C@@H]1COc2cc(OCc3ccccc3)ccc21 | inactive | –
3 | CCC(C)=O | inactive | –
4 | OC/C(Br)=C(\Br)CO | inactive | –
5 | [O]=[Bi] | – | 0.948% [at 5.95 µM]
6 | Nc1ccc(Cl)cc1[N+](=O)[O-] | inactive | –
7 | Cc1ccc(S(=O)(=O)NC2CCCCC2)cc1 | inactive | –
8 | CC1(C)O[C@@H]2C[C@H]3[C@@H]4CCC5=CC(=O)C=C[C@]5(C)[C@H]4[C@@H](O)C[C@]3(C)[C@]2(C(=O)CO)O1 | inactive | –
9 | COCc1c(C(C)C)nc(C(C)C)c(/C=C/[C@@H](O)C[C@@H](O)CC(=O)O)c1-c1ccc(F)cc1 | inactive | –
10 | O=C(O)c1ccccc1NCCc1ccccc1 | inactive | –
11 | COC(=O)CC(=O)C(C)(C)C | inactive | –
12 | COc1ccc(CCC(=O)c2c(O)cc(O[C@@H]3O[C@H](CO)[C@@H](O)[C@H](O)[C@H]3O[C@@H]3O[C@@H](C)[C@H](O)[C@@H](O)[C@H]3O)cc2O)cc1O | inactive | –
13 | O=C(O)C(Cc1cc(I)c(O)c(I)c1)c1ccccc1 (stereo not given) | inactive | –
14 | CCCCCCOC(=O)CCCCCCCC(=O)OCCCCCC | inactive | –
15 | CCN(CC)CCNC(=O)c1ccc(NC(C)=O)cc1 | inactive | –
16 | OC(CCCN1CCCCC1)(c1ccccc1)c1ccccc1 | inactive | –
17 | CN1CCN(c2c(F)cc3c(=O)c(C(=O)O)cn4c3c2OCN4C)CC1 | inactive | –
18 | CC(C)OCC1CO1 (stereo not given) | inactive | –
19 | COc1cc2[nH]c(=O)[nH]c(=O)c2cc1OC | inactive | –
20 | Cc1ccnc2ccccc12 | inactive | –

Row | Structure (SMILES) | Potency | activity change, negative = cytotoxicity
21 | CCCCC(CC)COC(=O)COc1ccc(Cl)cc1C (stereo not given) | inactive | –
22 | CC(=O)N(c1onc(C)c1C)S(=O)(=O)c1ccc(N)cc1 | inactive | –
23 | CCCCCCCCCCCC[N+](C)(C)CCCS(=O)(=O)[O-] | inactive | –
24 | CN1Cc2cc(C(=O)N3CCC(C4CCNCC4)CC3)ccc2N[C@@H](CC(=O)O)C1=O | inactive | –
25 | CCCc1c(OCCCOc2ccc(OCC(=O)O)cc2)ccc(C(C)=O)c1O | inactive | –
26 | CC1C2CC(CC2C2CCCC(O)C2)C1(C)C (stereo not given) | 49 µM (active) | –
27 | Nc1nccs1 | inactive | –
28 | CC(C)(C)CC(C)(C)c1ccc(OCCO)cc1 | inactive | –
29 | CCCCCCOC(=O)C(C)C | inactive | –
30 | CCOC(=O)CC(=O)C(=O)OCC | inactive | –
31 | O=C(CCCCCCC(=O)Nc1ccccc1)NO | inactive | –
32 | O=C(CCCN1CCN(c2ccc(F)cc2)CC1)NC1c2ccccc2CSc2ccccc21 (stereo not given) | inactive | –
33 | O=C(Nc1ccccc1)Nc1ccccc1 | inactive | –
34 | CCOC(=O)N1CCC(n2c(=O)[nH]c3cc(Cl)ccc32)CC1 | inactive | –
35 | CC1=C(C=O)C(C)(C)CCC1 | inactive | –
36 | CC1(C)C2=CCCC(C)(C)[C@]23CC[C@H]1C3 | inactive | –
37 | CNCCCC1c2ccccc2C=Cc2ccccc21 | inactive | –
38 | NC(=O)Cn1c(=O)cc(CCN2CCN(c3nccc4sccc34)CC2)c2ccc(F)cc21 | inactive | –
39 | O=C(c1ccc(O)cc1)c1ccc(Cl)cc1 | inactive | –
40 | CCCCCCCCCCCCCCC[C@H](O)[C@@H](N)CO | inactive | –
